{"source": "PubChem BioAssay (Tox21)", "note": "Where “and” joins values, the source holds several entries; their conditions need not be identical. Identical values can stand only once. Records with an inconclusive call do not appear. Entries that show only a call come without a potency. Calls of active or inactive are those of the source. Calls come from the whole dose curve; as a rule, active = well fitted cell-killing curve with a large enough effect in the repeat runs; inconclusive = weak or mixed curves, or effect the other way; inactive = flat fitted curve, though single readings scatter. Potency is the fitted concentration of half-maximal effect.", "data": [{"assay": "qHTS assay to identify small molecule agonists of the androgen receptor (AR) signaling pathway in the presence of an antagonist - cell viability counter screen (AID 1259379); note: nearly all actives have a fitted effect of over 25% in size", "settings": "MDA-kb2 viability, CellTiter-Fluor, 16 h; series mostly up to 92.4 µM", "excerpt": "National Center for Advancing Translational Sciences [NCATS]\nNIH Chemical Genomics Center [NCGC]\nU.S. Environmental Protection Agency [EPA]\nNational Institutes of Environmental Health Sciences [NIEHS]\nNational Toxicology Program [NTP]\nU.S. Food and Drug Administration [FDA]\nAndrogen receptor (AR) is an important member of nuclear receptor family. Its signaling plays a critical role in AR-dependent prostate cancer and other androgen related diseases. Considerable attention has been given in the past decades to develop methods to study and screen for the environmental chemicals that have the potential to interfere with metabolic homeostasis, reproduction, developmental and behavioral functions. Therefore AR binding assay for screening against androgen agonists and antagonists can be used to identify potential endocrine disruptors.\nMDA-kb2 cells (from ATCC, deposited by Wilson et al.) are human breast carcinoma cells that were stably transfected with a luciferase reporter gene under control of the MMTV promoter that contains response elements for both androgen receptor (AR) and glucocorticoid receptor (GR). This particular screening for measuring luciferase reporter gene activity using MDA-kb2 cells against Tox21 10K library compounds is a confirmation study on agonist mode screening in the presence of AR-antagonist compound (Nilutamide) at 3.0uM final concentration. The cytotoxicity of the compounds was tested in parallel by measuring the cell viability using CellTiter-Fluor assay system (Promega, Madison, WI) in the same wells.\nTox21 Assay Protocol Summary:\nMDA-kb2 cells (cells cultured without CO2) were dispensed at 3,000 cells/well in 4uL of culture medium into white wall/solid-bottom 1536-well plates (Corning Life Sciences, Corning, NY) using a Multidrop Combi (Thermo Fisher Scientific Inc., Waltham, MA) dispenser. The assay plates were incubated at 37C and 0% CO2 for 5hr. One uL of 3.0uM (final concentration) Nilutamide or assay buffer was added using two separate tips of Flying Reagent Dispenser (FRD, Aurora Discovery, San Diego, CA). Then 23nL of compounds dissolved in DMSO at 15 concentrations and positive controls were transferred to the assay plates using a Pintool station (Wako, San Diego, CA). The assay plates were incubated at 37C and 0% CO2 for 16 hr. After 15hr incubation at 37C, 1uL/well CellTiter-Fluor reagent (Promega Corporation) was added to each well of the assay plates using FRD. After 1hr incubation at 37C and 0% CO2, the fluorescence signal was measured using a ViewLux plate reader (PerkinElmer, Shelton, CT).", "values": [{"compound": "CC(=O)Nc1nnc(S(N)(=O)=O)s1", "Potency": "inactive"}, {"compound": "Nc1ccc(O)c(C(=O)O)c1", "Potency": "inactive"}, {"compound": "O=c1cc[nH]c(=S)[nH]1", "Potency": "inactive"}, {"compound": "Cc1cn([C@H]2C[C@H](N=[N+]=[N-])[C@@H](CO)O2)c(=O)[nH]c1=O", "Potency": "inactive"}, {"compound": "O=C1NC(=O)c2ccccc21", "Potency": "inactive"}, {"compound": "NC(N)=O", "Potency": "inactive"}, {"compound": "C[C@]12C=CC(=O)C=C1CC[C@@H]1[C@@H]2[C@@H](O)C[C@@]2(C)[C@H]1CC[C@]2(O)C(=O)CO", "Potency": "inactive"}, {"compound": "Nc1ccc(S(=O)(=O)Nc2nccs2)cc1", "Potency": "inactive"}, {"compound": "CCCCCCCCCCCCCCCC(=O)O", "Potency": "inactive"}, {"compound": "CCCC(O)C(CC)CO", "note": "(stereo not given)", "Potency": "inactive"}, {"compound": "Cc1ccc(S(=O)(=O)NC(=O)NN2CCCCCC2)cc1", "Potency": "inactive"}, {"compound": "CCCCC(CC)COC(=O)/C=C/c1ccc(OC)cc1", "note": "(stereo not given)", "Potency": "inactive"}, {"compound": "O=C(O)c1cc(N=Nc2ccc(S(=O)(=O)Nc3ccccn3)cc2)ccc1O", "Potency": "30.7 µM (active) and 30.6 µM (active)"}, {"compound": "Cn1c(=O)c2[nH]cnc2n(C)c1=O", "Potency": "inactive"}, {"compound": "O=C(O)c1cccc([N+](=O)[O-])c1", "Potency": "inactive"}, {"compound": "O=C(O)CS", "Potency": "inactive"}, {"compound": "O=c1ccc2ccccc2o1", "Potency": "inactive"}, {"compound": "Cc1ccc(O)cc1", "Potency": "inactive"}, {"compound": "O=NO", "Potency": "inactive"}, {"compound": "CC(C)[C@@H]1CC[C@@H](C)C[C@H]1O", "Potency": "inactive"}, {"compound": "CC(C)(Oc1ccc(C2CC2(Cl)Cl)cc1)C(=O)O", "note": "(stereo not given)", "Potency": "inactive"}, {"compound": "CCCNC(=O)NS(=O)(=O)c1ccc(Cl)cc1", "Potency": "inactive"}, {"compound": "O=C1CN(/N=C/c2ccc([N+](=O)[O-])o2)C(=O)N1", "Potency": "27.2 µM (active) and 61.1 µM (active) and 23.7 µM (active)"}, {"compound": "CCCCC1C(=O)N(c2ccccc2)N(c2ccccc2)C1=O", "Potency": "inactive"}, {"compound": "O=C(c1ccccc1)c1ccccc1", "Potency": "inactive"}, {"compound": "CCC1(c2ccccc2)C(=O)NCNC1=O", "Potency": "inactive"}, {"compound": "COc1c2occc2cc2ccc(=O)oc12", "Potency": "inactive"}, {"compound": "CC(O)CO", "note": "(stereo not given)", "Potency": "inactive"}, {"compound": "OCCc1ccccc1", "Potency": "inactive"}, {"compound": "O=C(O)c1cccnc1", "Potency": "inactive"}, {"compound": "CCOc1ccc(NC(=O)CC(C)O)cc1", "note": "(stereo not given)", "Potency": "inactive"}, {"compound": "O=C(O)CCC(=O)O", "Potency": "inactive"}, {"compound": "O=S(=O)(O)c1ccc2cc(O)ccc2c1", "Potency": "inactive"}, {"compound": "Cc1cc(=O)n(-c2ccccc2)n1C", "Potency": "inactive"}, {"compound": "Cc1cc(=O)[nH]c(=S)[nH]1", "Potency": "inactive"}, {"compound": "COc1ccc2[nH]cc(CCNC(C)=O)c2c1", "Potency": "inactive"}, {"compound": "C/C=C/c1ccc(OC)cc1", "Potency": "inactive"}, {"compound": "N=C(N)c1ccc(OCCCCCOc2ccc(C(=N)N)cc2)cc1", "Potency": "inactive"}, {"compound": "CC(O)C(=O)O", "note": "(stereo not given)", "Potency": "inactive"}, {"compound": "CCCCOC(=O)CC(CC(=O)OCCCC)(OC(C)=O)C(=O)OCCCC", "Potency": "inactive"}]}]}
